Reference: PubChem BioAssay AID431 (Sanford-Burnham Center for Chemical Genomics, 2006)
Hit rate of the full screen: of about 63,000 compounds, about 1,100 (1.7%) were called active.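 Rule for the calls: active = compounds whose percent cytotoxicity in the single-dose primary screen, scaled between solvent and toxic-drug controls, exceeds 50; inactive = the rest.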 The entries come from a sample that favours actives as a whole. Entries with a potency or affinity are not part of this list.

Experiment: cytotoxicity in KRAS-transformed pancreatic duct cells, primary screen, cell-based, fluorescence, HTS (AID 431);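 note: 0% = DMSO solvent wells and 100% = doxorubicin-treated wells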
Conditions: HPDE-C7K KRASV12 cells, Alamar Blue viability, 48 h; at 10 µM; hits give high values
For CCCc1cc(=O)[nH]c(SCC(=O)Nc2ccc(OC(F)F)cc2)n1, the cytotoxicity was -7.3% (inactive).
For CCN(CC)c1ccc(NC(=O)c2ccccc2F)cc1, the cytotoxicity was 50.7% (active).
With Cc1ccc(S(=O)(=O)NCC(=O)OCC(=O)c2cccs2)cc1 the cytotoxicity was 4.8% (inactive).
For Cc1nc(N)sc1-c1csc(Nc2ccccn2)n1, the cytotoxicity was -9.8% (inactive).
In the case of O=C(c1cc2ccccn2n1)N1CCCC1, the cytotoxicity is reported as 8% (inactive).
For Nc1nc(NC(=O)c2cccnc2)nn1-c1ccccc1, the cytotoxicity was 0.1% (inactive).
For CCOC(=O)CSC1=C(C#N)C(c2ccc(Cl)cc2)CC(=O)N1 (stereo unspecified), the cytotoxicity was -10.7% (inactive).
For COCCCN1C(=O)c2[nH]nc(-c3cc(C)cc(C)c3O)c2C1c1ccc(O)c(OC)c1 (stereo unspecified), the cytotoxicity was 12% (inactive).
In the case of Cc1ccc(-c2n[nH]c(=O)c3ccccc23)cc1N, the cytotoxicity is reported as 1.4% (inactive).
For CCOC(=O)c1c(C)oc2c1c(C=NC1CCS(=O)(=O)C1)c(O)c1ccccc12 (stereo unspecified), the cytotoxicity was 23.8% (inactive).
With COC(=O)c1ccsc1NC(=O)C1COc2ccccc2O1 (stereo unspecified) the cytotoxicity was 4.6% (inactive).
With O=S(=O)(NCc1cn2ccsc2n1)c1ccc2c(c1)OCCO2 the cytotoxicity was 4.2% (inactive).
For CCOC(=O)CN1C(=O)C(O)(CC(=O)c2ccco2)c2ccccc21 (stereo unspecified), the cytotoxicity was -77.9% (inactive).
In the case of COc1cc(C2CC(=O)c3cnc(NC(=O)COc4ccccc4)nc3C2)cc(OC)c1OC (stereo unspecified), the cytotoxicity is reported as -19.4% (inactive).
For Cc1occc1-c1nnc(SCc2nc3ccccc3c(=O)n2CC#N)n1C, the cytotoxicity was -5.4% (inactive).
For COCCCN1C(=O)c2[nH]nc(-c3ccccc3O)c2C1c1ccc(Cl)cc1 (stereo unspecified), the cytotoxicity was 62.9% (active).
With O=C1C(=C(O)c2ccccc2)C(=O)c2ccccc21 the cytotoxicity was 2% (inactive).
With COc1cccc(NC(=O)C2CCN(c3ncccn3)CC2)c1 the cytotoxicity was 3% (inactive).
In the case of O=C(CN1CCN(C(=O)c2ccco2)CC1)Nc1ccccc1-c1ccccc1, the cytotoxicity is reported as 3% (inactive).
For COc1ccc(N(CC(=O)Nc2cc(C)ccc2OC)S(=O)(=O)c2c(C)noc2C)cc1, the cytotoxicity was 9.5% (inactive).
With CC(C)CC(=O)Nc1ccccc1N1CCCC1 the cytotoxicity was -13.9% (inactive).
In the case of CN(C)CCCN1c2ccccc2Sc2ccccc21, the cytotoxicity is reported as 56.1% (active).
With CCOC(=O)c1c(CNCCN(CC)CC)n(C)c2cc(Br)c(OC)cc12 the cytotoxicity was 71.2% (active).
For CCC1(C)Cc2c(sc3nc4n(c(=O)c23)CCS4)CO1 (stereo unspecified), the cytotoxicity was 20.1% (inactive).
In the case of CON(C)c1nc(Oc2ccc(=O)[nH]n2)nc(N(C)C)n1, the cytotoxicity is reported as -15.6% (inactive).
With Cc1cccn2c(=O)c(C=Nc3ccccc3)c(NCc3ccco3)nc12 the cytotoxicity was -13.4% (inactive).
